# Jurkat NFkB inh – inhibitors of the PMA/ionomycin-induced NF-kB reporter in Jurkat cells; PMA/ionomycin-induced NF-kB luciferase reporter, luminescence; inhibition, % at 4 µM; 0.53% of 330,000 active; AID 435003; in the data active = inhibition above about 50%
# Shn3 3UTR inh – inhibitors of Schnurri-3 3'UTR reporter in osteoblasts | Clone20 osteoblast Shn3 3'UTR firefly luciferase, 24 h | inhibition, % at 12.5 µM | 0.52% of 360,000 active;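 active = mean inhibition of at least 75% with every replicate also reaching 75%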;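 also: 0% = median of neutral control wells and 100% = pilot-screen positive control compound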
# H9c2 TAG inh – inhibitors of triacylglycerol accumulation. H9c2 cells, Nile Red lipid (TAG) fluorescence; cells loaded with 200 µM oleic acid. inhibition, % at 12.5 µM. 0.66% of 230,000 active;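 active = pattern-corrected inhibition of lipid staining of at least 50% with the nuclear-stain viability signal not falling by more than 50%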;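 also: 0% = DMSO wells and 100% = triacsin C control wells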
# Gli-Sufu block – antagonists of Gli-Sufu signaling; inhibition, % at 5 µM; 0.74% of 340,000 active; Sufu-KO-LIGHT fibroblasts, Gli luciferase reporter luminescence;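 active = inhibition above about 55%, limit read from the data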;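 also: 0% = DMSO-treated cells and 100% = wells with medium but no cells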
# aSyn 5UTR inh – MLPCN primary screen, SNCA 5' untranslated region; alpha-synuclein 5'UTR reporter, inhibitor activity; inhibition, % (tested at 7.5 µM); 0.82% of 300,000 active; in the data active = inhibition above about 60%;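 also: H4 neuroglioblastoma cells stably carrying SNCA 5'UTR luciferase fusion; 0% = DMSO wells and 100% = positive control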
# 697 NFkB inh – inhibitors of the PMA/ionomycin-induced NF-kB reporter in 697 B cells | 697 B-cell NF-kB luciferase reporter, 16 h | inhibition, % at 4 µM | 0.33% of 330,000 active; in the data active = inhibition above about 35%
# TAG conf – triacylglycerol accumulation inhibition, confirmation; shares compounds with H9c2 TAG inh; H9c2 lipid accumulation, Nile Red fluorescence; cells loaded with 200 µM oleic acid; inhibition, % at 12.5 µM; 71% of 990 active; AID 651629;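 active = mean inhibition across replicates of 40% or more; inactive = mean inhibition below 40%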;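 also: plate controls were DMSO only wells for no effect and Triacsin C treated wells for full effect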
# * hit, by the source's call; / = no result shown. Hits are enriched below; roughly 2.3% of the tested compounds scored in any of these assays.
SMILES,Jurkat NFkB inh,Shn3 3UTR inh,H9c2 TAG inh,Gli-Sufu block,aSyn 5UTR inh,697 NFkB inh,TAG conf
O=C(O)c1cccc(NC(=O)c2cn(-c3ccccc3)nc2-c2ccc(F)cc2)c1,-14,-11,3,6,-4,-23,/
NNC(=O)c1cccnc1Oc1ccccc1,0,22,-5,43,-1,8,/
CCCCNc1c(-c2ccc(-c3ccc(C(C)=O)cc3)c(OC)c2)nc2cc(C)ccn12,-2,-8,58*,-17,/,-33,41*
CCOc1cccc(/C=N/N2CCN(c3ccc(Cl)cc3)CC2)c1O,18,17,/,17,-22,-6,/
Cc1nn(-c2ccccc2)c2c1CC(=O)Nc1ccccc1-2,/,9,74*,40,/,/,87*
COC(=O)[C@@]1(Cc2ccccc2)[C@H]2C(=O)N(Cc3ccccc3)C(=O)[C@H]2[C@H]2CN=C(SCc3ccc(Cl)cc3)N21,/,18,51*,8,/,7,71*
CCOc1ccc(CCNC(=O)c2cc3sccc3n2CC)cc1OCC,6,6,79*,3,14,-40,40
CCN(CC)S(=O)(=O)c1cccc(C(=O)N/N=C/c2cc(OC)c(O)c(OC)c2)c1,13,-3,10,6,14,10,/
O=C(c1ccccc1)N(Nc1ccccc1)c1ccccc1,-29,2,/,9,11,-7,/
c1ccc(Nc2nc(N3CCNCC3)nc(N3CCOCC3)n2)cc1,-22,17,88*,-1,12,15,35
COC(=O)C1=C(C)NC(=O)C1(Nc1ccc(Cl)cn1)C(F)(F)F (stereo not drawn),7,-4,/,-5,14,13,/
CN(Cc1ccc(Cl)cc1)C(=O)CCl,18,-9,52*,-6,-14,18,60*
O=C(CSc1nc2ccccc2[nH]1)Nc1nc(-c2cccc(Br)c2)cs1,0,-9,/,-7,-85,-12,/
Cc1ccsc1/C=N/NC(=O)C(N)=O,-9,-3,14,-29,-57,-25,/
CC(C)COc1ccc(C(=O)Nc2scc(-c3ccc(Cl)cc3Cl)c2C(N)=O)cc1,16,5,60*,19,19,3,39
Cc1cc(=O)oc(C)c1C(=O)Nc1cccc(F)c1,2,/,51*,-1,-26,-13,-6
COCCN1C(=O)c2ccccc2C(C(=O)Nc2ccc3c(c2)OCCO3)C1c1ccc(F)cc1 (stereo not drawn),5,19,57*,-1,8,-21,28
CSc1nc(-c2ccccc2)nn1C(=O)c1ccco1,-2,-11,-14,-4,-7,-3,/
COc1cc(-c2noc(C)c2C#Cc2ccc(N)cc2)cc(OC)c1OC,49,-5,57*,36,88*,1,47*
O=C(COc1ccc(Cl)cc1Cl)NN=C1c2ccccc2-c2ccccc21,-5,-8,51*,4,-16,-10,21
Cc1ccc(NS(=O)(=O)c2ccc(C(=O)NCC(c3ccco3)N3CCCCC3)cc2)cc1 (stereo not drawn),12,-10,-55,31,-5,6,/
O=C(Nc1ccc(S(=O)(=O)N2CCCC2)cc1)c1cnccn1,2,-7,12,3,4,21,/
O=C(c1ccoc1)N1CCN(c2cc(-c3cccnc3)nc3cc(-c4cccc(Cl)c4)nn23)CC1,/,32,52*,/,/,/,41*
COc1cc2[nH]c(=O)n(CCC(=O)NCCC(C)C)c(=O)c2cc1OC,-7,-10,5,-7,-4,-31,/
COc1ccc(C2CC(c3ccccc3C(F)(F)F)=NN2c2ccc(S(N)(=O)=O)cc2)cc1 (stereo not drawn),/,10,-7,8,/,7,/
SMILES,Jurkat NFkB inh,Shn3 3UTR inh,H9c2 TAG inh,Gli-Sufu block,aSyn 5UTR inh,697 NFkB inh,TAG conf
COc1ccc(-c2cc(C(=O)O)c3c(C)nn(-c4ccccn4)c3n2)cc1,2,/,/,-1,8,6,/
CCCCCc1cc(=O)oc2c(C(CCN(CC)CC)c3ccc(N(C)C)cc3)c(OC)cc(OC)c12 (stereo not drawn),-4,13,72*,3,35,17,61*
CCC12CN3CC(CC)(CN(C1)C3c1ccccc1Cl)C2O (stereo not drawn),-10,-2,24,-1,18,-20,/
Cc1cc(NC(=O)CSc2nc3c(sc4ccccc43)c(=O)n2CCc2ccccc2)n[nH]1,-4,15,1,7,-5,9,/
Cc1cccc(N2CN(S(=O)(=O)c3cccc([N+](=O)[O-])c3)c3nc4ccccc4nc32)c1,-5,20,54*,6,/,0,37
CC(C)Sc1nnc(NC(=O)c2ccco2)s1,-36,-35,55*,-67,-64,-50,18
CC1(C(=O)Nc2cccc(Oc3ccccc3)c2)Cc2c(-c3ccc4c(c3)OCO4)ccnc2O1 (stereo not drawn),/,23,63*,/,/,/,47*
CN(c1ccccc1)c1nc(N2CCCC2)nc(-n2ccnc2)n1,6,-3,24,-5,9,-28,/
Cc1ccc(F)c(Oc2cc(NN3CCCCC3)c([N+](=O)[O-])cc2[N+](=O)[O-])c1,6,1,50*,11,20,15,7
COc1ccc(-c2csc3ncnc(Cl)c23)cc1,-5,-16,-16,30,-26,14,/
O=C(NC(=S)N(Cc1ccccc1)Cc1ccccc1)C1CCCCC1,2,-4,54*,-5,7,4,0
COc1cccc(-c2nnc(SCC(=O)Nc3cc(C)ccc3OC)n2N)c1,-9,5,53*,-2,-14,-8,26
CC(C)(CO)NS(=O)(=O)c1ccc2c(c1)oc(=O)c1cc(S(=O)(=O)NC(C)(C)CO)ccc12,7,-1,/,6,13,10,/
Cc1ccccc1Nc1nc(NCc2ccco2)c2ccccc2n1,-71,71,-52,27,-30,-71,/
CC1(C)Cc2nc3sc4c(SCC(=O)NCc5ccco5)ncnc4c3cc2CO1,5,-5,54*,-55,/,-133,47*
CC(Sc1nc(-c2ccccc2)cc(C(F)(F)F)n1)C(=O)Nc1sc2c(c1C(N)=O)CCC2 (stereo not drawn),11,0,/,2,4,-35,/
